Data reported in PubChem BioAssay (NCATS).
Records with an inconclusive call do not appear. Activity calls are given as the source filed them. Calls follow the shape of the dose curve; as a rule, active = well fitted curve in the direction sought with a large enough effect; inconclusive = small, poorly fitted or top-dose-only effect, or another doubt; inactive = no such curve, though single readings can be large; an effect the other way counts as inactive or inconclusive. *1 amine or outer side, *2 acyl side, *3 side chain or, on linkers, in order; H or OH if unused. Where a SMILES comes first, the peptide text is derived from it. [ ]: non-standard residue; d: D form. X5 = CC(CC(O[*:1])C(=O)[*:2])C(=O)O; NMeV = CN[CH](C(=O)O)C(C)C; NMeA = CN[CH](C)C(=O)O; βAla = NCCC(=O)O

Key:
[1] = system: Zika virus NS2B-NS3 protease (linked construct); assay: Primary screen NINDS Rhodamine qHTS for Zika virus inhibitors (AID 1347160); also: nearly all actives have a fitted effect of over 55% in size; as to activity change, negative = inhibition: % is scaled to controls: 0 for no effect and ±100 for the full control effect
Summary of the method: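 Kinetic fluorescence (Ex 480 nm, Em 540 nm) over 15 min with 1.5 microM Rhodamine110 peptide and 25 nM linked protease.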

[2] = molecular target: Calcium and integrin-binding protein 1 (Homo sapiens) (UniProt Q99828); assay: Primary qHTS for Identification of Calcium Integrin Binding Protein 1 (CIB1) Competitor (AID 1508620);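 also: GST tagged CIB1 binding a fluorescein labelled alphaIIb integrin peptide tracer; top concentration of the series differs between compounds; % is scaled to controls: 0 for no effect and ±100 for the full control effect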
Summary of the method: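 Fluorescence polarization competition: CIB1-GST (1 uM final) preincubated with compound 15 min at room temperature, then FITC-labeled alphaIIb peptide (100 nM final) added for another 15 min. Polarization read at Ex 480/Em 540.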

[3] = molecular target: Glutathione peroxidase 1 (Homo sapiens) (UniProt P07203); assay: Primary qHTS Assay for Inhibitors of Recombinant Selenoprotein Glutathione Peroxidase 1 (GPX1) (AID 1845191); also: nearly all actives have a fitted effect of over 65% in size
Summary of the method: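 Recombinant GPX1 (10 nM final) was preincubated with compound for 30 min at room temperature, then reacted with 1 mM GSH, 0.5 mM CHP, 0.5 mM NADPH and 100 nM glutathione reductase; NADPH fluorescence (340/450 nm) was read at 0 and 15 min.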

[4] = molecular target: Phospholipid hydroperoxide glutathione peroxidase GPX4 (Homo sapiens) (UniProt P36969); assay: Primary qHTS Assay for Inhibitors of Recombinant Selenoprotein Glutathione Peroxidase 4 (GPX4) (AID 1845192); also: % is scaled to controls: 0 for no effect and ±100 for the full control effect; nearly all actives have a fitted effect of over 65% in size
Summary of the method: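 GR-coupled readout: 100 nM GR, 1 mM GSH, 0.5 mM NADPH; NADPH fluorescence (ex 340/em 450 nm) read at t=0 and after 15 min RT. GPX4 200 nM, preincubated 30 min with compound; substrate 0.5 mM CHP.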

[5] = Primary fluorescence-based thiol-reactive (MSTI) qHTS assay for identification of artifact compounds. (AID 1845221); also: nearly all actives have a fitted effect of over 65% in size; also: potency is read from the fitted curve at half-maximal effect;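 as to activity change, negative = thiol reactive: thiol-reactive compounds lower the probe fluorescence signal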
Summary of the method: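 First, 4 uM MSTI in 2% DMSO/PBS pH 7.4 was dispensed; next, compounds were added; then plates sat 1 h at room temperature without light. Finally, emission at 598 nm was recorded.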

[6] = system: Nanoluciferase (engineered Oplophorus gracilirostris luciferase); assay: Primary Nanoluciferase (NLuc) qHTS assay for identification of artifact compounds. (AID 1845222);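 also: NLuc secreted into diluted conditioned medium of S16 cells; 0% = DMSO and -100% = no enzyme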
Summary of the method: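 Concentration-response data were obtained by luminescence after 5 min with Nano-Glo substrate at 1:100. The enzyme was diluted S16 NLuc-expressing cell medium, preincubated with compound for 15 min at RT. Curves were fitted with a 4-parameter Hill model.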

[7] = Primary redox qHTS assay for identification of artifact compounds. (AID 1845223);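 also: 0% = DMSO and 100% = reference compound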
Summary of the method: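 Amplex Red (25 uM) and HRP (250 mU/mL) in HBSS, with compounds for 15 min, then 250 uM DTT for 30 min, room temperature, dark. Fluorescence 525/598 nm read; normalized to DMSO and 10 uM DA3003; Hill fit.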

[8] = system: HaCat; assay: Cytotoxic Profiling of Annotated Libraries Using Quantitative High-Throughput Screening (AID 1296008); settings: Five cell lines viability, CellTiter-Glo ATP luminescence, 48-72 h; max response: hits give low values; also: nearly all actives have a fitted effect of over 60% in size; also: potency is read from the fitted curve at half-maximal effect; as to max response: % is scaled to controls: 0 for no effect and ±100 for the full control effect
Summary of the method: (§1)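 Compounds were pin-transferred onto cells and incubated 48 or 72 hr at 37 degree Celsius, 95% humidity. CellTiter-Glo was added, plates sat 10 min at room temperature, then ATP-coupled luminescence was imaged as the viability read-out.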

[9] = system: NIH3T3; assay: as above; settings: Five cell lines viability, CellTiter-Glo ATP luminescence, 48-72 h; max response: hits give low values
Summary of the method: as §1

[10] = system: C33A; assay: Primary qHTS to identify gynecologic anti-cancer compounds using libraries of approved drugs and bioactive compounds (AID 1345084); settings: Gynecologic cancer cell panel viability, ATPlite luminescence, 48 h; series mostly up to 57.5 µM; also: % is scaled to controls: 0 for no effect and ±100 for the full control effect; nearly all actives have a fitted effect of over 55% in size
Summary of the method: (§2)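 48 h compound exposure at 37 C, 5% CO2; five-point qHTS. ATPlite luminescence readout of cell ATP.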

[11] = system: CAOV3; assay: as above; settings: Gynecologic cancer cell panel viability, ATPlite luminescence, 48 h; series mostly up to 57.5 µM
Summary of the method: as §2

[12] = system: CASKI; assay: as above; settings: Gynecologic cancer cell panel viability, ATPlite luminescence, 48 h; series mostly up to 57.5 µM
Summary of the method: as §2

[13] = system: Es-2; assay: as above; settings: Gynecologic cancer cell panel viability, ATPlite luminescence, 48 h; series mostly up to 57.5 µM
Summary of the method: as §2

[14] = system: Hek293T; assay: as above; settings: Gynecologic cancer cell panel viability, ATPlite luminescence, 48 h, control line for the selectivity index; series mostly up to 57.5 µM
Summary of the method: as §2

[15] = system: JEG-3; assay: as above; settings: Gynecologic cancer cell panel viability, ATPlite luminescence, 48 h; series mostly up to 57.5 µM
Summary of the method: as §2

[16] = system: OV90; assay: as above; settings: Gynecologic cancer cell panel viability, ATPlite luminescence, 48 h; series mostly up to 57.5 µM
Summary of the method: as §2

[17] = system: PA-1; assay: as above; settings: Gynecologic cancer cell panel viability, ATPlite luminescence, 48 h; series mostly up to 57.5 µM
Summary of the method: as §2

[18] = system: Tov-21-G; assay: as above; settings: Gynecologic cancer cell panel viability, ATPlite luminescence, 48 h; series mostly up to 57.5 µM
Summary of the method: as §2

[19] = system: Tov112D; assay: as above; settings: Gynecologic cancer cell panel viability, ATPlite luminescence, 48 h; series mostly up to 57.5 µM
Summary of the method: as §2

[20] = molecular target: Luciferin 4-monooxygenase (Photinus pyralis) (UniProt P08659); assay: Primary firefly luciferase (FLuc) qHTS assay for identification of artifact compounds. (AID 1845220); settings: outcome: dose series up to 54.1 µM unless noted; also: nearly all actives have a fitted effect of over 60% in size;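 as to activity change, negative = inhibition: plate controls were DMSO vehicle for no effect and no enzyme for full effect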
Summary of the method: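 Reaction readout was CCD-imaged luminescence, taken 5 min after adding 10 nM purified firefly enzyme to compound-treated wells holding 10 uM luciferin and ATP in pH 7.6 buffer.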

Calcium and integrin-binding protein 1 (Homo sapiens), sequence (Q99828 whole entry, looked up): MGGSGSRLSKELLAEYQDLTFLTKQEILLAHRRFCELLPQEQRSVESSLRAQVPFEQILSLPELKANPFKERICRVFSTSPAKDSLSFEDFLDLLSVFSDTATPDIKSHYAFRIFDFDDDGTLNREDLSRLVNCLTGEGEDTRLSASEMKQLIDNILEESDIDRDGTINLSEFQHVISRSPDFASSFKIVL
Phospholipid hydroperoxide glutathione peroxidase GPX4 (Homo sapiens), sequence (P36969 whole entry, looked up): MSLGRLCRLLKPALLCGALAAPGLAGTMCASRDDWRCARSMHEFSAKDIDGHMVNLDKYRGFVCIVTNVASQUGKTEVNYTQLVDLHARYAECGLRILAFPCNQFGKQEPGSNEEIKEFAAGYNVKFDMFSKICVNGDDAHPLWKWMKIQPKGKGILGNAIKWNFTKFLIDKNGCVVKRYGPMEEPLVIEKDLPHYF
Glutathione peroxidase 1 (Homo sapiens), sequence (P07203 whole entry, looked up): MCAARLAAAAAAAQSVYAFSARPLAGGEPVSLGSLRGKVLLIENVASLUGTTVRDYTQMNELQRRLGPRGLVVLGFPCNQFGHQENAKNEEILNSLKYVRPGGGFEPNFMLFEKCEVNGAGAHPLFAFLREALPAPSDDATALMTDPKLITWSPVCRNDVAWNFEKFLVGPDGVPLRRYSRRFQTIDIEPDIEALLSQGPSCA

C[C@H]1CN(CC[C@H](O)C2CCCCC2)CC[C@@]1(C)c1cccc(O)c1
inactive: Potency [1] | Potency [2] | Potency [3] | Potency [4] | Potency [5] | Potency [6] | Potency [7] | max response [8] 3.77% | max response [9] -4.6% | Potency [10] | Potency [11] | Potency [12] | Potency [13] | Potency [14] | Potency [15] | Potency [16] | Potency [17] | Potency [18] | Potency [19]

CCOP(=O)(OCC)Oc1ccc2c(C)cc(=O)oc2c1
inactive: Potency [1] | Potency [2] | Potency [3] | outcome [20] | Potency [5] | Potency [6] | Potency [7] | max response [8] -15.5% | max response [9] -21.6% | Potency [10] | Potency [11] | Potency [12] | Potency [13] | Potency [16] | Potency [17] | Potency [18] | Potency [19]

CC1(C)C(=O)N(c2ccc(C#N)c(C(F)(F)F)c2)C(=S)N1c1ccc(C(N)=O)c(F)c1
inactive: Potency [1] | Potency [2] | Potency [3] | Potency [4] | outcome [20] | Potency [5] | Potency [6] | Potency [7] | outcome [8] | max response [9] 0.467% | Potency [10] | Potency [12] | Potency [13] | Potency [14] | Potency [15] | Potency [16] | Potency [17] | Potency [18] | Potency [19]

C[C@@H]1CCC2[C@@H](C)C(=O)OC3O[C@@]4(C)CCC1[C@]32OO4 (stereo partly specified)
inactive: Potency [2] | Potency [4] | outcome [20] | Potency [5] | Potency [6] | Potency [7] | max response [8] -1.21% | max response [9] -13.5% | Potency [10] | Potency [11] | Potency [12] | Potency [13] | Potency [14] | Potency [15] | Potency [16] | Potency [17] | Potency [18] | Potency [19]

CCCCCn1cc(C(=O)c2cccc3ccccc23)c2ccccc21
inactive: Potency [1] | Potency [2] | Potency [3] | Potency [4] | Potency [5] | max response [8] -4.01% | max response [9] 4.48% | Potency [10] | Potency [11] | Potency [12] | Potency [13] | Potency [14] | Potency [15] | Potency [16] | Potency [17] | Potency [18] | Potency [19]

C/C=C(\C)C(=O)OC1C2C3(C)CCC(OC4CC(OC)C(OC5OC(C)C(O)C(OC)C5O)C(C)O4)CC3CCC23OC32CCC(C(C)=O)C2(C)C1OC(=O)/C(C)=C/C (stereo unspecified)
inactive: Potency [1] | Potency [2] | Potency [3] | Potency [4] | activity change, negative = inhibition [20] 0.886% [at 11.6 µM] | activity change, negative = thiol reactive [5] 84.6% [at 11.5 µM] | outcome [8] | max response [9] -16.5% | activity change, negative = cytotoxicity [10] 10.6% [at 11.6 µM] | activity change, negative = cytotoxicity [11] 0.328% [at 11.6 µM] | activity change, negative = cytotoxicity [12] -3.16% [at 11.6 µM] | activity change, negative = cytotoxicity [13] -0.14% [at 11.6 µM] | activity change, negative = cytotoxicity [14] 2.72% [at 11.6 µM] | activity change, negative = cytotoxicity [15] 7.67% [at 11.6 µM] | activity change, negative = cytotoxicity [16] 2.67% [at 11.6 µM] | activity change, negative = cytotoxicity [17] 2.59% [at 11.6 µM] | activity change, negative = cytotoxicity [18] -0.804% [at 11.6 µM] | activity change, negative = cytotoxicity [19] -1.3% [at 11.6 µM]

CN1CCCCC1Cn1cc(C(=O)c2cc([N+](=O)[O-])ccc2I)c2ccccc21 (stereo unspecified)
inactive: Potency [1] | Potency [2] | Potency [3] | Potency [4] | outcome [20] | Potency [7] | outcome [8] | outcome [9] | Potency [10] | Potency [11] | Potency [12] | Potency [13] | Potency [14] | Potency [15] | Potency [16] | Potency [17] | Potency [18] | Potency [19]

CCC(C)C1NC(=O)C2CCCN2C(=O)C(CC(C)C(=O)O)OC(=O)CCNC(=O)C(C)N(C)C(=O)C(C(C)C)N(C)C1=O (stereo unspecified) (cyclo([X5]PI[NMeV][NMeA][βAla]); configuration not given here)
inactive: Potency [1] | Potency [2] | Potency [3] | outcome [20] | Potency [5] | Potency [6] | Potency [7] | max response [8] 4.66% | max response [9] 3.88% | Potency [10] | Potency [11] | Potency [12] | Potency [13] | Potency [14] | Potency [15] | Potency [16] | Potency [17] | Potency [18] | Potency [19]

CC1CCCC(O)CCC/C=C/c2cc(O)cc(O)c2C(=O)O1 (stereo unspecified)
inactive: Potency [2] | Potency [4] | outcome [20] | max response [8] 0.224% | Potency [11] | Potency [12] | Potency [13] | Potency [14] | Potency [15] | Potency [16] | Potency [17] | Potency [18] | Potency [19]
active: Potency [5] 1.85 µM | Potency [9] 8.05 µM

COC(=O)C12C(=O)C(C)(O)C(=O)C1(C)C(C)=CC1C3(C=O)CCC(OC(C)=O)C(C)(C)C3CCC12C (stereo unspecified)
inactive: Potency [3] | Potency [4] | outcome [20] inactive [at 25.7 µM] | Potency [5] | Potency [7] | max response [8] -17.3% | max response [9] -2.03% | Potency [10] | Potency [11] | Potency [12] | Potency [13] | Potency [14] | Potency [15] | Potency [16] | Potency [17] | Potency [18] | Potency [19]

C=C(C)[C@@]12O[C@@H]1[C@@]1(C)C(=C[C@H]2O)CC[C@@H](O)[C@@H]1C
inactive: Potency [1] | Potency [2] | Potency [3] | Potency [4] | outcome [20] | Potency [5] | Potency [7] | max response [8] -1.07% | max response [9] 2.77% | Potency [10] | Potency [11] | Potency [12] | Potency [13] | Potency [14] | Potency [15] | Potency [16] | Potency [17] | Potency [18] | Potency [19]
